Hits are enriched below; roughly 2.6% of the tested compounds scored in any of these assays.
EWS-Fli block – blocks EWS/Fli oncoprotein-driven transcription; A673 NR0B1-luciferase reporter, viability-normalised; inhibition, % at 12.6 µM; hit rate 0.67% among 350,000; AID 651661;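 active means mean inhibition of at least 50% after viability correction, with every replicate also passing that limit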;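 further: firefly luciferase signal divided by Alamar Blue viability fluorescence both relative to DMSO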
CF NFkB inh – blocks PAF-induced NF-kB reporter in cystic fibrosis cells; KKLEB NF-kB-GFP reporter, GFP fluorescence overnight; AID 588850; inhibition, % at 5 µM; hit rate 0.86% among 360,000;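 active means at least 50% inhibition at 5 µM, scaled per plate between neutral and stimulator controls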;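 further: PAF is a Pseudomonas aeruginosa culture filtrate used as stimulus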
LGR2 inh – blocks bursicon-induced cAMP signaling via Drosophila LGR2; hit rate 0.35% among 380,000; inhibition, % at 9.99 µM; AID 720647; HEK293 LGR2, CRE-luciferase, bursicon-stimulated, 4 h;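 active means drop in luminescence signal, shown as inhibition above about 50% in the replicate tests, limit read from the data, passing the limit was not always enough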;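 further: agonist challenge used bursicon conditioned medium at about half maximal strength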
KKLEB tox – reduces viability of KKLEB cystic fibrosis airway cells; KKLEB CF airway cells viability, ATPlite luminescence, overnight; stronger effect = lower value; cells stimulated with P. aeruginosa culture filtrate; AID 602141; hit rate 0.36% among 360,000; activity change (cytotoxicity), % at 5 µM;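 active means corrected activity change at or below -50% at 5 µM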
TWEAK Fn14 block – TWEAK-Fn14 signaling inhibition; inhibition, % at 10 µM; AID 1159606; TWEAK-stimulated Fn14 reporter cells, luciferase luminescence, 8 h; hit rate 2% among 360,000; in the data active means inhibition above about 50%
TROY signal inh – blocks TROY-dependent signaling in reporter cells | Q293 LMP1-TROYcd NF-kB luciferase reporter, 4 h | inhibition, % at 10 µM | hit rate 0.98% among 360,000;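 active means compounds whose plate-normalised and pattern-corrected inhibition of the luciferase reporter signal at the single screening dose is 50% or more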
A number is an active result; - = inactive; ? = inconclusive; . = no result given.

SMILES | EWS-Fli block | CF NFkB inh | LGR2 inh | KKLEB tox | TWEAK Fn14 block | TROY signal inh
CCOC(=O)N1CCC(=NNC(=O)COc2ccc(OC)cc2)CC1 | . | - | - | - | 95.9 | -
C[C@H]1CN([C@@H](C)CO)C(=O)c2cc(NC(=O)C3CC3)ccc2O[C@@H]1CN(C)Cc1ccc(Cl)c(Cl)c1 | - | . | - | . | . | .
CC(=O)N(C[C@H]1N[C@H](CO)[C@@H]1c1ccc(-c2ccc(F)cc2)cc1)C(C)C | - | . | - | . | . | .
CCOC(=O)C(=O)CC(=O)c1ccc2c(c1)OCCO2 | - | - | - | - | - | 72
O=C(N/N=C/c1ccc(F)cc1)c1ccc(-n2cnnn2)cc1 | - | - | - | - | - | -
NC(COCc1ccccc1)c1csc(NC(=O)Nc2cccc(C(F)(F)F)c2)n1 (stereo unspecified) | - | 85.5 | - | -82.7 | - | -
O=C(C[C@H]1C[C@H]2c3cc(NS(=O)(=O)c4ccc(F)cc4)ccc3O[C@H]2[C@H](CO)O1)NCCc1ccccc1 | - | . | - | . | . | .
C[C@H](CO)N1C[C@H](C)[C@H](CN(C)S(=O)(=O)c2cccs2)Oc2ccc(NS(=O)(=O)c3cccs3)cc2C1=O | - | . | - | . | . | .
COCC(=O)Nc1ccc2c(c1)OC[C@H](C)NC[C@@H](C)[C@@H](OC)CN(C)C2=O | - | . | - | . | . | .
COc1cc(NC(=O)c2ccno2)cc(C(=O)Nc2cccc(C(F)(F)F)c2)c1 | - | - | . | - | - | -
CCN(c1ccccc1)S(=O)(=O)c1cc(C(=O)Nc2cccc(Cl)c2)ccc1F | - | - | - | - | 67.5 | -
Cc1noc(C)c1NC(=O)Nc1ccc2c(c1)C(=O)N([C@@H](C)CO)C[C@H](C)[C@H](CN(C)CC1CCCCC1)OCCCC[C@@H](C)O2 | - | . | - | . | . | .
CCOC(=O)N1CCN(C(=O)/C(=C/c2cccc3ccccc23)NC(=O)c2ccc(OC)cc2)CC1 | - | - | - | - | - | 56.0
COc1cccc(C(=O)N2C[C@H]3[C@@H](c4ccccc42)[C@H](CO)N3Cc2ccccc2Cl)c1 | - | . | - | . | . | .
O=C(Oc1ccc(N(C(=O)c2ccncc2)S(=O)(=O)c2ccc(F)cc2)cc1)c1ccncc1 | - | - | - | - | - | -
COc1ccc(Br)cc1C(=O)Nc1ccc(C(=O)O)cc1 | - | - | - | - | - | -
COc1ccc(N=C2SC(CC(=O)Nc3cccc(Cl)c3)C(=O)N2Cc2ccco2)cc1 (stereo unspecified) | - | - | - | - | 53.1 | -
CO[C@@H]1CN(C)C(=O)c2ccc(NC(=O)C3CCC3)cc2OC[C@@H](C)N(CC2CCCCC2)C[C@H]1C | - | . | - | . | . | .
COc1ccc(-c2ccc(OC)c([C@H]3[C@H]4C=CC[C@@H](C)[C@@H]4C(=O)N3Cc3ccccc3)c2)cc1OC | - | - | - | - | - | -
Cc1ccc(Nc2nc(N)nc(CCl)n2)c(C)c1 | - | 83 | - | -72 | - | -
Brc1ccc2[nH]c3c(c2c1)CCC3 | - | - | . | - | - | -
CCN1CCN(c2oc(/C=C/c3ccccc3)nc2C#N)CC1 | - | - | - | - | - | 52.6
CCC(=O)Nc1ccc2c(c1)OC[C@@H](C)N(C(=O)COC)C[C@@H](C)[C@@H](OC)CN(C)C2=O | - | . | - | . | . | .
CCN(CC(=O)NCc1cccs1)C(=O)c1ccc(-c2ccc(F)cc2)o1 | - | - | - | - | 80 | -
CN1C(=O)C(Cl)(Cl)C(=O)c2ccccc21 | . | 53.4 | . | - | 50.9 | -
SMILES | EWS-Fli block | CF NFkB inh | LGR2 inh | KKLEB tox | TWEAK Fn14 block | TROY signal inh
C[C@H]1CN([C@@H](C)CO)C(=O)Cc2cc(NS(=O)(=O)c3cccs3)ccc2O[C@H]1CN(C)CC1CCCCC1 | - | . | - | . | . | .
Nc1cccc2c1C(=O)N(CCOc1ccccc1F)C2=O | - | - | ? | - | 59 | -
C[C@H]1CCC/C=C/[C@@H]2C[C@H](O)C[C@H]2[C@H](O)[C@H](S(=O)c2ccc(O)cc2)CC(=O)O1 (stereo partly specified) | 66 | 66 | . | - | - | -
CC(C)c1c(C(=O)N/N=C/c2cccc(OCc3ccc(F)cc3)c2)nnn1-c1nonc1N | - | - | - | - | - | 53
CSC(SC)=C(C#N)C(=O)c1ccccc1 | ? | - | - | -50 | - | -
CCNC(=S)N1CCN(c2nc(-c3ccc(F)cc3)cs2)CC1 | - | - | - | - | - | -
Clc1ccc(/C=C/c2nc3ccccc3[nH]2)c(Cl)c1 | . | - | . | -76 | 64 | -
C[n+]1cc2c3c(ccc2c2ccc4cc5c(cc4c21)OCO5)OCO3 | 59 | . | 101 | . | . | .
CCN1[C@@H]2c3ccc(-c4cccc(OC)c4)c(=O)n3C[C@@H]2[C@@H](CO)[C@@H]1C(=O)OC | - | . | - | . | . | .
COc1ccc([Si](C)(C)[C@H]2[C@H](CCn3cc(CCO)nn3)O[C@@]3(C(=O)N(Cc4cccc(N5CCOC5=O)c4)c4ccccc43)[C@@H]2C)cc1 | - | . | . | . | . | .
COc1ccc(NC(=O)N(C)C[C@H]2Oc3ccc(NS(=O)(=O)c4c(C)noc4C)cc3CC(=O)N([C@@H](C)CO)C[C@H]2C)cc1 | - | . | - | . | . | .
CC(C)c1ccc(/C=N/NC(=O)c2ccc(-n3cnnn3)cc2)cc1 | - | - | - | - | 65 | -
CC(=O)N1CCOc2ccc(S(=O)(=O)NCc3ccc(Cl)cc3)cc21 | . | - | - | - | - | -
CCCNC(=O)N1CC2(CN(C(=O)CC3CC3)C2)c2c(n(C)c3cc(OC)ccc23)[C@@H]1CO | - | . | - | . | . | .
Cc1ccc(-c2nnc(NCc3nc4ccccc4[nH]3)c3ccccc23)cc1S(=O)(=O)N1CCOCC1 | . | - | . | - | 66 | -
Cc1nc2nc[nH]c2cc1Br | . | - | . | - | 67.3 | .
COc1ccc(-c2csc(/C(C#N)=C\c3ccc(OC)c([N+](=O)[O-])c3)n2)cc1 | . | - | - | - | - | -

High-throughput results (PubChem)
